Results taken from PubChem BioAssay (Tox21).
Values joined by “and” are separate entries in the source; they are usually repeats but may differ in a detail not shown here. Identical values can stand only once. Results filed as inconclusive are left out. Entries that show only a call come without a potency. The source holds several records for some structures; these can differ, active in one and inactive in another. Active and inactive are the calls of the source. Calls come from the whole dose curve; as a rule, active = well fitted curve in the direction sought with a large enough effect in the repeat runs; inconclusive = weak or mixed curves; inactive = no such curve, though single readings can be large; an effect the other way counts as inactive or inconclusive.

Test: qHTS RealTime-Glo MT Cell Viability Assay in HepG2 cells - 32 hour (AID 1224877); note: nearly all actives have a fitted effect of over 55% in size
Settings: RealTime-Glo luminescence; series mostly up to 76.8 µM; activity change, negative = cytotoxic: at the top concentration
Summary of the method: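 Compound treatment began 5 h after plating HepG2 cells (600/well) with NanoLuc luciferase and prosubstrate. Plates stayed at 37 C for 40 h; luminescence was captured at six time points, 0 h through 40 h.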

Row | Structure (SMILES) | activity change, negative = cytotoxic | Potency
1 | CC(C)(C)NCC(O)c1cc(O)cc(O)c1 (configuration not stated) | 0.326% [at 35.3 µM] (inactive) | 
2 | Cc1ccnc2c1NC(=O)c1cccnc1N2C1CC1 |  | inactive
3 | NC(=Nc1ccccc1)Nc1ccccc1 |  | inactive
4 | CC(=O)OCC1=C(C(=O)O)N2C(=O)[C@@H](NC(=O)Cc3cccs3)[C@H]2SC1 | 0.381% [at 35.3 µM] (inactive) | 
5 | COC(=O)c1cccc(C(=O)OC)c1 |  | inactive
6 | Cc1cccc(O)c1C |  | inactive
7 | [Cl][In]([Cl])[Cl] |  | inactive
8 | O |  | inactive
9 | CC(=O)C1=C(C)[C@@H]2C[C@@]3(C1)[C@H](C)CC[C@H]3C2(C)C |  | inactive
10 | C#CC(C)(CC)OC(=O)c1ccccc1C(=O)O (configuration not stated) | 1.88% [at 35.3 µM] (inactive) | 
11 | CCCCOCCOC(=O)c1ccccc1C(=O)OCCOCCCC |  | inactive
12 | O=C(O)CP(=O)(O)O | -2.06% [at 35.3 µM] (inactive) | 
13 | c1ccc2cc3c(ccc4ccccc43)cc2c1 |  | inactive
14 | CCCN[C@H]1CCc2nc(N)sc2C1 |  | inactive

Test: A CellTox Green Cytotoxicity Assay to monitor cytotoxicity in HepG2 cells - 24 hour (AID 1224878); note: nearly all actives have a fitted effect of over 45% in size; note: potency is the fitted concentration of half-maximal effect
Settings: CellTox Green fluorescence; series mostly up to 76.8 µM; cytotoxicity: at the top concentration
Summary of the method: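 Using 1536-well format, dye-containing HepG2 suspension was seeded, allowed 5 h at 37 C/5% CO2, dosed by pintool with compounds, positive and negative controls, and imaged for fluorescence across 40 h.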

Row | Structure (SMILES) | Potency | cytotoxicity
15 | CCOc1ccccc1C(N)=O | inactive | 
16 | C/C=C/c1ccc(OCC)c(O)c1 | inactive | 
17 | Nc1nc(=S)c2[nH]cnc2[nH]1 | inactive | 
18 | O=c1n(CC2CO2)c(=O)n(CC2CO2)c(=O)n1CC1CO1 (configuration not stated) | inactive | 
19 | CCc1ccc(C(c2ccc(CC)cc2)C(Cl)Cl)cc1 | inactive | 
20 | CCC[C@H](N[C@@H](C)C(=O)N1[C@H](C(=O)O)C[C@@H]2CCCC[C@@H]21)C(=O)OCC | inactive | 
21 | O=C1Nc2ccccc2C1(c1ccc(O)cc1)c1ccc(O)cc1 | inactive | 
22 | CC[C@]1(O)C[C@@H]2CN(CCc3c([nH]c4ccccc34)[C@@](C(=O)OC)(c3cc4c(cc3OC)N(C)[C@H]3[C@@](O)(C(=O)OC)[C@H](OC(C)=O)[C@]5(CC)C=CCN6CC[C@]43[C@@H]65)C2)C1 | inactive | 
23 | CCCCCCC(O)CCCCCCCCCCC(=O)O (configuration not stated) |  | 0.106% (inactive)
24 | CCN(CC)c1ccc2c(C)cc(=O)oc2c1 | inactive | 
25 | NCCO | inactive | 
26 | CC(=O)OCCOCCOCCOC(C)=O | inactive | 
27 | O=C(O)c1cccc(C(=O)O)c1 | inactive | 
28 | C=C(C)C1CC=C(C)C(OC(C)=O)C1 (configuration not stated) | inactive | 
29 | O=C(Oc1ccccc1)c1ccccc1O |  | 27.1% (inactive)
30 | CCC(=O)/C=C/C1C(C)=CCCC1(C)C (configuration not stated) |  | 8.03% (inactive)
31 | CC(C)(C)NC(=O)[C@@H]1CN(Cc2cccnc2)CCN1C[C@@H](O)C[C@@H](Cc1ccccc1)C(=O)N[C@H]1c2ccccc2C[C@H]1O | inactive | 
32 | COC(=O)/C=C/c1ccccc1 | inactive | 
33 | CC(C)(C)NCC(O)c1cc(O)cc(O)c1 (configuration not stated) |  | -18.4% [at 35.3 µM] (inactive)

Row | Structure (SMILES) | Potency | cytotoxicity
34 | Cc1ccnc2c1NC(=O)c1cccnc1N2C1CC1 | inactive | 
35 | NC(=Nc1ccccc1)Nc1ccccc1 | inactive | 
36 | CC(=O)OCC1=C(C(=O)O)N2C(=O)[C@@H](NC(=O)Cc3cccs3)[C@H]2SC1 |  | -10.1% [at 35.3 µM] (inactive)
37 | COC(=O)c1cccc(C(=O)OC)c1 | inactive and 38.9 µM (active) | 
38 | Cc1cccc(O)c1C |  | 0.473% (inactive)
39 | CC(=O)Nc1ccc(C(=O)CCl)cc1 | inactive and 21.9 µM (active) | 
40 | OCCN1CCNCC1 | inactive | 
41 | [Cl][In]([Cl])[Cl] |  | -17% (inactive)
42 | O | inactive | 
43 | C=C(C)C(=O)O | inactive | 
44 | O=C(Cl)c1cccc(C(=O)Cl)c1 | inactive | 
45 | CC(=O)C1=C(C)[C@@H]2C[C@@]3(C1)[C@H](C)CC[C@H]3C2(C)C |  | 23.9% (inactive)
46 | C#CC(C)(CC)OC(=O)c1ccccc1C(=O)O (configuration not stated) |  | -0.248% [at 35.3 µM] (inactive)
47 | CCCCOCCOC(=O)c1ccccc1C(=O)OCCOCCCC | inactive | 
48 | O=C(O)CP(=O)(O)O |  | 0.358% [at 35.3 µM] (inactive)
49 | c1ccc2cc3c(ccc4ccccc43)cc2c1 | inactive | 
50 | O=C(O)c1cn(-c2ccc(F)cc2)c2cc(N3CCNCC3)c(F)cc2c1=O | inactive | 
51 | CC(=O)O[C@]1(C(C)=O)CC[C@H]2[C@@H]3C[C@H](C)C4=CC(=O)CC[C@]4(C)[C@H]3CC[C@@]21C | inactive | 
52 | CCCN[C@H]1CCc2nc(N)sc2C1 | inactive | 
